# Measurements as given in PubChem BioAssay AID652183 (National Center for Advancing Translational Sciences (NCATS), 2013).
# Records with an inconclusive call do not appear. A call without a number means that no potency is given here. Activity calls are given as the source filed them. Calls come from the whole dose curve; as a rule, active = well fitted inhibition curve with a large enough effect; inconclusive = small, poorly fitted or top-dose-only effect; inactive = no such curve, though single readings can be large or run the other way.
# Assay: qHTS Assay for Lipid Storage Modulators: Differentiation Assay against Probe and Analogs
# Conditions: 3T3-L1 adipocyte differentiation, BODIPY lipid imaging, 8 d; series mostly up to 20 µM
# Source text: Storing lipids as a reservoir for energy or the anabolism of elementary metabolites is a common feature of probably all cells and is conserved from bacteria to humans. The universal cellular lipid storage organelle is the so-called lipid storage droplet (LD). Although ubiquitous, LDs share a simple structure composed of a hydrophobic core that harbors the storage lipids, which is shielded by a droplet-specific phospholipid monolayer to which proteins are attached. The current model of LD biogenesis involves an incorporation of the lipid core into the membrane leaflets of the endoplasmic reticulum (ER) followed by a subsequent budding-like maturation of a LD, which ultimately pinches off. Once released, LD volume can increase by localized lipogenesis or fusion of existing droplets. Storage lipids are re-mobilized enzymatically by lipase activity. Lipase regulation in the adipocyte is heavily studied and involves multiple components including catecholamine signaling, the LD-associated proteins Perilipin and comparative gene identification-58 (CGI-58) and at least two lipases named hormone sensitive lipase (HSL) and adipocyte triglyceride lipase (ATGL). LD regulation outside of the adipocyte is poorly understood and only few components are known. However, there is an urgent need to learn more about ectopic fat depots as mislocalized storage of lipids, for example in the liver or muscle, is an eminent health problem associated with insulin resistance or the metabolic syndrome. We developed a laser-scanning cytometer assay to enable 1,536-well screening and combined the results of the small molecules screen with an RNAi database based on lipid storage. […] NIH Chemical Genomics Center [NCGC] MLPCN Grant: MH085686 Assay Submitter (PI): Mathias Beller, Max-Planck-Institut fur Biophysikalische Chemie
# 3T3L1 cells were obtained from ATCC (CL-173). Pre-adipocyte medium (PM-1), differentiation medium (DM-2) and after adipocyte medium (AM-1) were purchased from Zen-Bio (# PM-1-L1, DM-2-L1, AM-1-L1). 200 uL of PM-1containing 3,000 cells was dispensed into each well of a 96-well plate (Corning, #3340), and the assay plates were incubated at 37 °C, 95% humidity and 5% CO2 for 3-5 days. The differentiation of pre-adipocyte to adipocyte was induced by removing the pre-adipocyte medium and replacing with 200 uL of differentiation medium. 1 uL of compounds at different concentrations dissolved in differentiation medium were added to the assay plates, along with medium exchange for differentiation to test their effects on adipocyte differentiation. The final DMSO concentration was 0.5%.Triacsin C (Sigma-Aldrich T-4540), an inhibitor of long-chain fatty acyl CoA synthetase that blocks synthesis of triglycerides, was used as a positive control for lipid under-storage. […]
row,Compound,Potency
1,CCOC(=O)C1CCN(C(=O)C2(NC(=O)Nc3ccccc3Cl)CCCC2)CC1,inactive
2,CCOc1ccc(CCNC(=O)c2cc3ccccc3n2Cc2ccccn2)cc1OCC,12.6 µM (active)
3,CCOc1ccc(CCNC(=O)c2cc3sccc3n2CCN(C)C)cc1OCC,inactive
4,CCOc1ccc(CCNC(=O)c2cc3sccc3n2Cc2ccc(F)cc2F)cc1OCC,inactive
